Rows were chosen to be rich in hits. Some 1.6% of all compounds tested hit in one or more screens of this group.
gsp antag: gsp mutant antagonism; gsp-mutant cells, cAMP HTRF, 30 min; Potency, µM (series often up to 76.9 µM), actives largely listed as inhibitors; 340,000 tested, 0.4% active; AID 624288; calls by dose curve; cell line not stated here;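 note: intracellular cAMP measured with PDE inhibitor Ro 20-1724 present during compound exposure; nearly all actives have a fitted effect of over 65% in size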
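HTRF cAMP read-out (cAMP-d2 plus anti-cAMP antibody-K in lysis buffer, 30 min RT). Before lysis, cells are exposed to compounds with […] for 30 min at 37C in DPBS containing Ca/Mg, BSA and Tween 20.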
12-LOX inh: inhibitors of human 12S-lipoxygenase ALOX12 | purified 12hLO, xylenol orange hydroperoxide absorbance | Potency, µM (highest dose often 108 µM), hits mostly inhibitors | 580,000 tested, 1.1% active | AID 1671190
Target sequence (P18054 whole entry, looked up): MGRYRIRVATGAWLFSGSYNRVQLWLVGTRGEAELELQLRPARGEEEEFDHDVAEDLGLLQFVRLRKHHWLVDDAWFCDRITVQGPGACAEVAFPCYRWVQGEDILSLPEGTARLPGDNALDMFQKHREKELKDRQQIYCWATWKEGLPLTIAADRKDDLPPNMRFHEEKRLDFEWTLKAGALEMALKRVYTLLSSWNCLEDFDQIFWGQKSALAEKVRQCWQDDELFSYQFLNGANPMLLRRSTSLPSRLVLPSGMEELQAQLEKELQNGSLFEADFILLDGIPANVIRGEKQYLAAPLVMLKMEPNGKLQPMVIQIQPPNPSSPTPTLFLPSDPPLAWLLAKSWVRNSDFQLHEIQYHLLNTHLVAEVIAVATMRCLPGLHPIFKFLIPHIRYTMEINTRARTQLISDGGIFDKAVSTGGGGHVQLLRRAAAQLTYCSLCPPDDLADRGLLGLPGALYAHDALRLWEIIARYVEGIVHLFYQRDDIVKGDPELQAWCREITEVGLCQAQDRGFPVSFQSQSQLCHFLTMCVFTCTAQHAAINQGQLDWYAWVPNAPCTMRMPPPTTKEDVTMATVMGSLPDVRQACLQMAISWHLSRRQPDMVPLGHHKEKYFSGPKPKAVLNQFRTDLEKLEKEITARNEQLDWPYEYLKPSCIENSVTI
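Purified human 12hLO (150 nM final) in 25 mM Hepes, 0.01% Triton X-100, pH 7.0 was preincubated 15 min at room temperature with compound. Then 40 uM arachidonic acid was added, 30 min. Hydroperoxide was read by Fe-XO absorbance ratio 573/405 nm.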
FUS yeast rescue: rescues growth of FUS-expressing yeast; Potency, µM (series often up to 76.6 µM), most hits filed as activators; 390,000 tested, 0.24% active; S. cerevisiae FUS-expressing, growth rescue, OD600, 24 h; note: nearly all actives have a fitted effect of over 55% in size
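Absorbance at 600 nm, taken 24hr after compound addition, measured rescue of FUS-yeast growth at 30C. Induction used 2% galactose with seeding at OD 0.005. Controls: CP55940 from 92uM final, DMSO only.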
gsp agonist: activates gsp, the McCune-Albright syndrome mutation | gsp mutant cells, cAMP HTRF, 30 min | Potency, µM (titrated, usually from 76.9 µM), actives largely listed as activators | 340,000 tested, 0.13% active; active = well fitted activation curve with a large enough effect; inconclusive = small, poorly fitted or top-dose-only effect, or another doubt; inactive = no such curve, though single readings can be large or run the other way; cell line not stated here;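 note: phosphodiesterase inhibitor Ro 20-1724 added with compounds to block cAMP breakdown; nearly all actives have a fitted effect of over 60% in size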
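Cells stably selected in G418 were plated at 2000/well, grown 16-24 hr, then given compounds in DMSO with the PDE inhibitor […] (300 uM solution added) for 30 min at 37C; cAMP was read by HTRF.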
Mito fusion act: blocks mitochondrial division or promotes mitochondrial fusion | S. cerevisiae fusion-defective mutant growth rescue, CellTiterGlo 48 h | Potency, µM (highest dose often 46.1 µM), actives largely listed as activators | 320,000 tested, 0.23% active; note: nearly all actives have a fitted effect of over 45% in size
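Read-out: ATP-based luminescence (CellTiterGlo, 10 min ambient) reporting growth of fusion-defective ts yeast after 48 hours at 37C on glycerol/ethanol YPEG medium in the presence of compound.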
Hits are given with their value; n = inactive; u = inconclusive; x = no result given; + = active, no number; ! = not confirmed by another sample; [ ] = dose if it differs, or a comment. Unless noted, calls come from the whole dose curve; as a rule, active = well fitted curve in the direction sought with a large enough effect; inconclusive = small, poorly fitted or top-dose-only effect, or another doubt; inactive = no such curve, though single readings can be large; an effect the other way counts as inactive or inconclusive.

SMILES | gsp antag | 12-LOX inh | FUS yeast rescue | gsp agonist | Mito fusion act
COc1ccc(-c2cc3nc4n(c(=O)c3s2)CCC4)cc1 | n | n | n | 15.8µM | n
O=C(NC1(O)C(=O)c2ccccc2C1=O)c1ccc(C(F)(F)F)cc1 | u | u | n | n[15.4 µM] | n
Cc1nc2cc(-c3ccc(Cl)cc3)nn2c(C)c1CCC(=O)NC(C)c1ccc2c(c1)OCCO2 (configuration not stated) | u | u | n | n | 17.8µM
CC(NC(=O)c1ccc2c(c1)N(Cc1ccc(Cl)cc1)C(=O)c1ccccc1S2=O)c1ccccc1 (configuration not stated) | x | u | 25.1µM | x | x
COc1ncccc1-c1cccc(COc2ccc3c(cnn3CC[S+](C)(=O)[O-])c2)c1 | x | n | x | x | x
Cc1ccc(C(=O)COC(=O)C2CC(=O)N(c3nc(-c4ccc(C)cc4)cs3)C2)cc1 (configuration not stated) | x | n | x | x | x
CN1/C(=C\C(=O)c2ccco2)C(C)(C)c2ccccc21 | 35.5µM | n | n | n | n
Cc1cccc(N2CCN(S(=O)(=O)c3ccc4c(c3)NC(=O)C(C)S4)CC2)c1C (configuration not stated) | n | n | n | n | 11µM
CN(C)c1nc(-c2ccccn2)nnc1-c1ccccc1 | n | n | n | n | n
CCOC(=O)c1sc(Nc2ccccc2Cl)nc1C | n | 28.2µM | n | n | n
CCc1nnc(NC(=O)c2cc(C)nc3ccccc23)s1 | n | n | n | n[15.4 µM] | n
Cc1ccc(C)c(NC(=S)Nc2cccnc2)c1 | n | n | n | n[15.4 µM] | n[9.22 µM]
CN(Cc1ccccc1)C(=O)C1CCN(Cc2cccc3ccccc23)CC1 | x | 1.3µM | x | x | x
O=C(NCc1ccc(Cl)cc1)c1c[nH]c2cccnc12 | x | n[12.5 µM] | x | x | x
CN(CC(=O)N1CCN(Cc2ccccc2)CC1)C(=O)Cc1n[nH]c(=O)c2ccccc12 | x | n | x | x | x
COCCN(CC1CCCO1)CC1CCCO1 (configuration not stated) | x | n | x | x | x
O=C(Nc1ccc2ccccc2c1)c1cccc2ccccc12 | n | n | n | u | x
Cc1ccc(C(=O)N2CCN(c3ccccc3)CC2)cc1S(=O)(=O)N1CCCC1 | 31.6µM | n | n | n | n
N#Cc1nc(-c2ccc(S(=O)(=O)N3CCc4ccccc4C3)cc2)oc1NCCCn1ccnc1 | x | n | x | x | x
COc1ccc(/C=C2/C(=O)N(Cc3ccccc3)N=C2C)cc1 | n | n | x | n | n
Cc1ccc(C)c(N=Cc2ccccc2[N+](=O)[O-])c1 | x | n | x | x | x
COc1ccc(C(=O)Nc2nc3c(s2)C[C@@H]2[C@](C)(CO)[C@H](O)CC[C@@]2(C)[C@@H]3CC(=O)NCc2ccco2)cc1 | x | n | x | x | x
CCSc1nc(-c2ccco2)ccc1C#N | n | 6.31µM | u | n | n
O=C(c1ccccc1F)N1CCc2nc(C3CC3)nc(-c3ccc(Cl)cc3)c2C1 | x | 44.7µM | x | x | x
O=C(O)CC(C(=O)O)N1C(=O)/C(=C/c2ccc(-c3nc4ccccc4s3)o2)SC1=S (configuration not stated) | n | 16µM | u | u | n
SMILES | gsp antag | 12-LOX inh | FUS yeast rescue | gsp agonist | Mito fusion act
Cc1ccc(/C=N/Nc2nc(N3CCCCC3)nc(N3CCCCC3)n2)o1 | n | n | n | n[15.4 µM] | n
O=C(O)CN1C(=O)/C(=C\c2ccccc2OCc2ccccc2)SC1=S | x | u | n | n | x
Cc1ccc(CC(=O)Nc2ccc(S(=O)(=O)Nc3nccc(C)n3)cc2)cc1 | 8.91µM | n | n | n | n
Cc1nc(CSc2ccccc2C(=O)N2CCCc3ccccc32)no1 | x | n | x | x | x
CC(NC(=O)c1cccc(S(=O)(=O)N2CCN(Cc3ccccc3)CC2)c1)c1ccccc1Cl (configuration not stated) | + | n | n | n | x
C/C(=C\C(=O)c1ccc(Br)cc1)NCc1ccc2c(c1)OCO2 | n | n | n | n | n
CN1CCN(c2ccnc(-c3cccnc3)n2)CC1 | x | n | x | x | x
O=C(/C=C/c1ccc(Cl)cc1Cl)NCCSc1ccccc1 | 45µM | n | n | u | n
O=C(N/N=C/c1cc(Br)cs1)c1cccc(Cl)c1 | x | n | x | x | x
O=C(NC(=S)Nc1ccccc1N1CCOCC1)c1ccc(Br)cc1 | n | 35µM | n | n | n
COc1ccc(-c2cc3ccc(OS(=O)(=O)c4ccccc4)cc3oc2=O)cc1 | x | n | x | x | x
O=C1N=C(N2CCOCC2)SC1=Cc1ccco1 | n | u | n | n | x
COc1cc2c(cc1OC)-c1cc(NCc3ccccn3)nc(=O)n1CC2 | n | 7.9µM | n | n | n
CCCCCCCCN1C(=O)[C@H](CC(=O)NCc2ccc(C)o2)C[C@@]2(C(=O)OC)CC(C)(C)CC=C12 | x | 40µM | u | x | x
CN(C)C1CCN(Cc2cc3cc4c(cc3nc2-c2ccc(Cl)cc2)OCO4)C1 (configuration not stated) | x | n | x | x | x
NC(=NCc1ccccc1)NCc1ccc(F)cc1 | x | n | x | x | x
O=C(O)CN1C(=O)/C(=C\c2cc([N+](=O)[O-])ccc2OCc2ccccc2Cl)SC1=S | n | 14µM | n | n | n
CCSC1=NC(C)(C)C=C(/C=C/c2ccc(Cl)cc2Cl)N1 | n | 40µM | n | n | n
Cc1ccc(S(=O)(=O)Nc2ccc3c(c2)OCCO3)cc1 | n | n | n | n[15.4 µM] | n
COc1ccc(C(=O)COC(=O)CCc2ccc(-c3ccccc3)o2)cc1 | x | 7.9µM | x | x | x
CCOc1ccc(CCN2C(=O)C(=O)N([C@@H](Cc3ccccc3)CN3CCC[C@H]3CN3C(=O)C(=O)NC[C@@H]3Cc3ccccc3)C[C@@H]2Cc2ccccc2)cc1 | x | n | u | x | x
O=c1c2c3c(sc2nc(NCCO)n1CCc1ccccc1)CCCCC3 | u | u | u | u | 20µM
Oc1c(Br)cc(/C=N/n2c(-c3ccccc3)n[nH]c2=S)cc1Br | u | 22.4µM | n | n[15.4 µM] | n
Cc1c2c(nc3ccccc13)CCSC2 | x | 4.5µM | x | x | x
Cc1nc2cc(-c3ccccc3)nn2c(C)c1CC(=O)NCCc1ccccc1 | x | n | x | x | x
SMILES | gsp antag | 12-LOX inh | FUS yeast rescue | gsp agonist | Mito fusion act
Cc1c(C(=O)N(Cc2nc3ccccc3c(=O)[nH]2)C(C)C)oc2ccc(Br)cc12 | x | 45µM | x | x | x
Cc1cccc(N=C2NC(=O)/C(=C/c3cccn3C)S2)c1C | n | n | n | n[15.4 µM] | n
CC(C)C(=O)N1CCC2(CC1)Oc1ccc(F)cc1C(=O)C21CC(c2cccnc2)=NO1 (configuration not stated) | x | x | x | x | n
COc1cc(OC)c(C=NNC(=S)NC23CC4CC(CC(C4)C2)C3)c(OC)c1 | n | 12.6µM | x | u | x
O=C(NCCCCc1ccccc1)NCc1ccc(CN2CCCC2)cc1 | x | n | x | x | x
CC(C)(C)c1ccc(CC/C=N/O)cc1 | x | 11µM | x | x | x
O=S(=O)(/N=C(/NC(=S)Nc1ccccc1)c1ccccc1)c1ccc(Cl)cc1 | n | 40µM | n | u | n
Cn1c(CSc2nc3ccccc3s2)n[nH]c1=S | n | u | n | n | n
COc1ccc(OC)c(NC(=O)CSc2ncnc3c2cnn3-c2ccccc2Cl)c1 | 2µM | x | n | n | u
COC(=O)[C@H](CC(C)C)N(Cc1ccccc1)S(=O)(=O)N(Cc1ccccc1)[C@@H](CC(C)C)C(=O)OC | n | n | n | x | x
CCCC1(c2ccccc2)NC(=O)N(CC(=O)c2[nH]c(C)c(C(=O)OCC)c2C)C1=O (configuration not stated) | n | n | 22µM | n | n
Oc1ccc(C2(c3ccc(O)cc3)CCCC2)cc1 | x | 35µM | x | x | x
CC(NC(=O)c1ccccc1NC(=O)c1nn(C)c(=O)c2ccccc12)c1ccccc1 (configuration not stated) | x | n | x | x | x
CCS(=O)(=O)N1CCN(C(C)CCc2ccccc2)CC1 (configuration not stated) | n | u | n | n | n
O=C(OCCc1ccccc1)c1cc(O)c(O)c(O)c1 | n | 2.8µM | n | x | n

High-throughput results deposited in PubChem BioAssay by National Center for Advancing Translational Sciences (NCATS).
